Measurements as given in PubChem BioAssay (EPA / NIEHS).
Inconclusive results are not listed. Calls of active or inactive are those of the source. The calls were made as follows: active = hit-call score of the fitted dose curve at least 0.9, where 1 is the maximum; inconclusive = response in the unintended direction; inactive = score below 0.9.

The compounds below were run against Estrogen receptor beta (Homo sapiens) (UniProt Q92731) (assay: OT_ER_ERbERb_0480: Odyssey Thera (OT) 8-hour HEK293T Protein-Complementation Assay for Estrogen Receptor-beta/-beta Homodimer (AID 2283357)).
Estrogen receptor beta (Homo sapiens), sequence (Q92731 whole entry, looked up, the tested form may be a part): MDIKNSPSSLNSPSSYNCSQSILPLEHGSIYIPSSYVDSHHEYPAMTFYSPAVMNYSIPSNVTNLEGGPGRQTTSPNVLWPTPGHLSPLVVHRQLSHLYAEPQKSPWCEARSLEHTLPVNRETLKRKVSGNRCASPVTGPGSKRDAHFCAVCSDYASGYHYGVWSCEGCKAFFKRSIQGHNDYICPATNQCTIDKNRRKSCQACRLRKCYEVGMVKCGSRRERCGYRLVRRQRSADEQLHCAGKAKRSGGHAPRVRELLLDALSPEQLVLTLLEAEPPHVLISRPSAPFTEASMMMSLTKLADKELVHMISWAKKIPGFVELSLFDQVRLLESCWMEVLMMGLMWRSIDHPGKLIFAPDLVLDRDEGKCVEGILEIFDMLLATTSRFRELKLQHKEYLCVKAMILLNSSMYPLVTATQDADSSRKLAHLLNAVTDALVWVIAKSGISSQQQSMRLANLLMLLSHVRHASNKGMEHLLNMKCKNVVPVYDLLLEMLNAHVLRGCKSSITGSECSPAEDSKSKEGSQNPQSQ
Experimental: OT_ER_ERbERb_0480 is a cell-based assay that uses HEK293T, a human kidney cell line, with measurements taken at 8 hours after chemical dosing in a 384-well plate.OT_ER_ERbERb_0480 is one of one assay component(s) measured or calculated from the OT_ER_ERbERb_0480 assay. It is designed to make measurements of protein fragment complementation, a form of binding reporter, as detected with fluorescence intensity signals by Protein-fragment Complementation technology.Data from the assay component OT_ER_ERbERb_0480 was analyzed into 1 assay endpoint. This assay endpoint, OT_ER_ERbERb_0480, was analyzed in the positive analysis fitting direction relative to DMSO as the negative control and baseline of activity. Using a type of binding reporter, measures of receptor for gain-of-signal activity can be used to understand the binding at the pathway-level as they relate to the gene ESR2. Furthermore, this assay endpoint can be referred to as a primary readout, because the performed assay has only produced 1 assay endpoint. To generalize the intended target to other relatable targets, this assay endpoint is annotated to the nuclear receptor intended target family, where the subfamily is steroidal.
Protein-fragment complementation assay, or PCA, is a method for the identification and quantification of protein-protein interactions. In the PCA, the proteins of interest ("bait" and "prey") are each covalently linked to fragments of a third protein (e.g. DHFR, which acts as a "reporter"). Interaction between the bait and the prey proteins brings the fragments of the reporter protein in close proximity to allow them to form a functional reporter protein whose activity can be measured. The OT ER beta / ER beta assay is a homodimer PCA of the ligand binding domain (LBD; amino acids 310-547) of human ER beta stably expressed in HEK293T cells. […] Cells are fixed in 4 percent formaldehyde and stained with Draq5 (BioStatus) to identify cells prior to signal detection. Fluorescent signal in the basal state of the assay is very low and is primarily punctuate and cytoplasmic. Modulation of this assay is quantified as an increase in mean fluorescence intensity in the nucleus (for agonists) or in the nucleus and cytoplasm (antagonists) relative to vehicle controls, and can be quantified on a high content imaging device or a laser scanning cytometer. The latter instrument is favored for this assay because of the rapid mode of data acquisition, the ability to acquire data from the entire cell population in a well (as opposed to a fraction of the well on the high content devices) and the larger dynamic range typically achieved with this instrument. To assess sensitivity of the ER beta/ER beta LBD assay to ligand, cells were treated with the ER agonist 17- beta-estradiol (E2) in 10-point concentration- response format for 8 hours and monitored response on a laser scanning plate cytometer (Acumen eX3; TTP Lab Tech).
`CC(CN=Cc1ccccc1O)N=Cc1ccccc1O` (stereo not given) was tested, and the outcome was “inactive”.
For `C=C[Si]1(C)O[Si](C)(C=C)O[Si](C)(C=C)O[Si](C)(C=C)O1` (stereo not given), the AC50 was 23.8 µM (active).
With `Clc1ccc(C(c2ccccc2Cl)C(Cl)Cl)cc1` (stereo not given) the AC50 was 3.87 µM (active).
With `O=Cc1ccccc1S(=O)(=O)O` the outcome was “inactive”.
`CCC1(C)NC(=O)NC1=O` (stereo not given) was tested, and the outcome was “inactive”.
`COc1ccccc1N=Nc1c(S(=O)(=O)O)cc2cc(S(=O)(=O)O)cc(NC(C)=O)c2c1O` was tested, and the outcome was “inactive”.
`C#CC(C)(O)CC(C)C` (stereo not given) was tested, and the outcome was “inactive”.
In the case of `CC(=O)O[C@H]1C[C@@H]2CC[C@@]1(C)C2(C)C`, the outcome was “inactive”.
In the case of `C=CC(C)(O)CCC=C(C)C` (stereo not given), the outcome was “inactive”.
For `CC1CC(O)CC(C)(C)C1` (stereo not given), the outcome was “inactive”.
`CCOC(=O)c1ccc(N)cc1` was tested, and the outcome was “inactive”.
`COc1ccc(N=Nc2cc(C)c(N=Nc3ccc(S(=O)(=O)O)cc3)cc2OC)cc1` was tested, and the outcome was “inactive”.
`CN(C)c1cccc(O)c1` was tested, and the outcome was “inactive”.
`CCOc1ccccc1O` was tested, and the outcome was “inactive”.
For `OCC#CCO`, the outcome was “inactive”.
In the case of `OCc1cccc(Oc2ccccc2)c1`, the AC50 was 47.7 µM (active).
With `CN1C(=O)c2ccccc2C1=O` the outcome was “inactive”.
`CCCCCCC(=O)c1ccccc1` was tested, and the outcome was “inactive”.
With `CC(C)c1ccccc1O` the outcome was “inactive”.
`O=[N+]([O-])c1ccc(O)cc1C(F)(F)F` was tested, and the AC50 was 64.6 µM (active).
With `C=C(C)C(=O)OCCOC1CC2CC1C1C=CCC21` (stereo not given) the outcome was “inactive”.
In the case of `CCCC(=O)OC(C)(C)Cc1ccccc1`, the outcome was “inactive”.
`CCC(=O)O[C@@H]1C[C@H]2CC[C@]1(C)C2(C)C` was tested, and the outcome was “inactive”.
For `C=Cc1ccc(C)cc1`, the outcome was “inactive”.
With `CC(C)CCCCCCc1ccc(OCCOCCO)cc1` the AC50 was 38.6 µM (active).
With `O=C(c1ccccc1)C(O)c1ccccc1` (stereo not given) the outcome was “inactive”.
For `O=P(O)(O)O`, the outcome was “inactive”.
In the case of `CCc1cc(Cc2cc(CC)cc(C(C)(C)C)c2O)c(O)c(C(C)(C)C)c1`, the outcome was “inactive”.
With `CCCCCCCCCCCCCC(=O)OCC(O)CO` (stereo not given) the outcome was “inactive”.
`Cc1ccc(S(=O)(=O)Oc2ccc(N=Nc3ccc(-c4ccc(N=Nc5c(O)ccc6cc(S(=O)(=O)O)cc(S(=O)(=O)O)c56)c(C)c4)cc3C)cc2)cc1` was tested, and the outcome was “inactive”.
With `CC(C)Nc1nc(N)nc(Cl)n1` the outcome was “inactive”.
In the case of `ON=C1CCCCC1`, the outcome was “inactive”.
In the case of `COC(=O)c1ccc(C)cc1C1=NC(C)(C(C)C)C(=O)N1` (stereo not given) (tested in a mixture with another compound), the outcome was “inactive”.
With `C=CC(=O)OCCCC` the outcome was “inactive”.
In the case of `CC(C)CCCCCCCCCCCCCCC(=O)O`, the outcome was “inactive”.
With `COS(=O)(=O)O` the outcome was “inactive”.
For `CCCCC(CC)COC(C)=O` (stereo not given), the outcome was “inactive”.
For `CN1CCOCC1`, the outcome was “inactive”.
`CCCCCCCCN1CCCC1=O` was tested, and the outcome was “inactive”.
With `CCOC(=O)[C@@H](C)Oc1ccc(Oc2nc3ccc(Cl)cc3o2)cc1` the outcome was “inactive”.
